Inconclusive results are not listed. The source made the active and inactive calls. Unless noted, calls follow the shape of the dose curve; as a rule, active = well fitted curve in the direction sought with a large enough effect in the repeat runs; inconclusive = weak or mixed curves; inactive = no such curve, though single readings can be large; an effect the other way counts as inactive or inconclusive. Non-standard residues stand in square brackets, D forms with d. Residues, ends and D or L forms follow the SMILES beside them. *: point of attachment. Sta = CC(C)C[C@H](N)[C@@H](O)CC(=O)O; Isovaleryl = CC(C)CC(=O)*
Legend:
[1] = qHTS assay to identify small molecule agonists or antagonists of the thyroid stimulating hormone receptor (TSHR) signaling pathway - wild type cell line counter screen (AID 1259384; calls by dose curve)
Summary of the method: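 Counter screen in untransfected Hek293: compounds (15-point titration, triplicate) plus phosphodiesterase inhibitor Ro20-1724 added after 18 h plating; 30 min RT. Intracellular cAMP via competitive d2/cryptate immunoassay, 1 h incubation.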

[2] = biological target: Thyrotropin receptor (Homo sapiens) (UniProt P16473); test: qHTS assay to identify small molecule antagonists of the thyroid stimulating hormone receptor (TSHR) signaling pathway (AID 1259385; calls by dose curve; also: nearly all actives have a fitted effect of over 20% in size)
Summary of the method: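 Antagonist mode: compound-treated TSHR-expressing HEK293 cells were stimulated with 1.5 ng/mL TSH (final) in presence of Ro20-1724 for 30 min at RT. HTRF cAMP detection after 1 h; each compound tested at 15 concentrations, triplicate.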

[3] = qHTS assay to identify small molecule agonists of the estrogen receptor alpha (ER-alpha) signaling pathway in the presence of an antagonist - cell viability counter screen (AID 1259386);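 also: series mostly up to about 92 µM; cells exposed to compounds for 22 h at 37 °C before the viability read; nearly all actives have a fitted effect of over 30% in size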
Summary of the method: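 Read-out: CellTiter-Fluor fluorescence after 1hr reagent incubation, measured in the same wells as the luciferase readout. VM7Luc4E2 cells were exposed to 15 compound concentrations with 10.0nM ICI-182,780 for 22hr at 37C.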

[4] = biological target: Progesterone receptor (Homo sapiens) (UniProt P06401); test: qHTS assay to identify small molecule antagonists of the progesterone receptor (PR) signaling pathway (AID 1346795; active = well fitted inhibition curve with a large enough effect in the signal ratio in the repeat runs, not every such curve was filed as active; the % refers to the signal ratio)
Summary of the method: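 Antagonist mode: compounds tested against 1 nM (final) promegestone stimulation in HEK293T cells expressing PR-UAS-bla reporter, 16 hr at 37C, 5% CO2; beta-lactamase activity detected via B/G FRET substrate after 2 hr at room temperature.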

[5] = qHTS assay to identify small molecule antagonists of the progesterone receptor (PR) signaling pathway - cell viability counter screen (AID 1346798); also: series mostly up to about 92 µM; nearly all actives have a fitted effect of over 50% in size
Summary of the method: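 Counter screen for cytotoxicity: viability of PR-UAS-bla HEK293T cells was measured with CellTiter-Glo luminescence following 16 hr compound exposure in the presence of R5020.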

[6] = qHTS assay to identify small molecule antagonists of the TGF-beta/Smad signaling pathway - cell viability counter screen (AID 1346824); also: nearly all actives have a fitted effect of over 50% in size
Summary of the method: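 Cytotoxicity counter-screen run in the same wells as the beta-lactamase Smad reporter read: CellTiter-Glo luminescence after 30 min at room temperature. HEK 293T SBE-bla cells had 5 hr compound exposure at 37 C with TGF-beta1 (0.25 ng/mL stock).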

[7] = qHTS assay to identify small molecule agonists of the TGF-beta/Smad signaling pathway (AID 1346859; active = well fitted activation curve with a large enough effect in the signal ratio in the repeat runs, not every such curve was filed as active; the % refers to the signal ratio; also: series mostly up to about 77 µM)
Summary of the method: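 Reporter line: HEK 293T with stably integrated SBE-controlled beta-lactamase. Compound exposure lasts 5 hr at 37 C and 5% CO2; substrate loading follows for 2 hr at room temperature, with emission read at 460 and 530 nm.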

[8] = biological target: Thyrotropin-releasing hormone receptor (Homo sapiens) (UniProt P34981); test: qHTS assay to identify small molecule antagonists of the thyrotropin-releasing hormone receptor (TRHR) signaling pathway (AID 1346877; active = well fitted inhibition curve with a large enough effect in the repeat runs, not every such curve was filed as active; also: series mostly up to about 51 µM)
Summary of the method: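 HEK293/TRHR cells, 18 h, 37 °C; Ca2+ dye 2 h; cpd 5 min RT; TRH 1 nM final; fluorescence read 3 min, 1 s intervals; 15 concs, triplicate.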

[9] = biological target: Thyrotropin-releasing hormone receptor (Homo sapiens) (UniProt P34981); test: qHTS assay to identify small molecule agonists of the thyrotropin-releasing hormone receptor (TRHR) signaling pathway (AID 1346891; calls by dose curve;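 also: HEK293 cells expressing TRHR with calcium dye readout; series mostly up to about 58 µM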)
Summary of the method: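 Cells: TRHR-Hek293, seeded and incubated 18 h. Dye loading: 2 h at 37 °C. Compound added from DMSO stock by pin tool. Read-out: kinetic calcium fluorescence over 3 min.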

[10] = Human pregnane X receptor (PXR) small molecule agonists, qHTS cell viability counter screen (AID 1346977); also: nearly all actives have a fitted effect of over 50% in size
Summary of the method: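 Cytotoxicity counter screen run in the same wells as the PXR luciferase assay, using PXR-Luc HepG2 cells in charcoal-stripped serum medium. Viability: CellTiter-Fluor fluorescence after 24hr compound treatment.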

[11] = Caspase-3/7 induction in HepG2 cells by small molecules, qHTS assay (AID 1346978); also: nearly all actives have a fitted effect of over 15% in size
Summary of the method: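 Caspase-3/7 induction was measured by Caspase-Glo 3/7 luminescence (30 min, room temperature) after a 17 hr compound exposure of wild-type HepG2 cells seeded at 2,000 per well and pre-incubated 5 hr.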

[12] = Caspase-3/7 induction in CHO-K1 cells by small molecules, qHTS cell viability counter screen (AID 1346979); also: nearly all actives have a fitted effect of over 35% in size
Summary of the method: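 Cytotoxicity counter screen run in parallel with the caspase-3/7 assay: CHO-K1 cells, 16hr compound treatment at 37C, then CellTiter-Fluor for 1hr before fluorescence reading.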

[13] = Caspase-3/7 induction in CHO-K1 cells by small molecules, qHTS assay (AID 1346980); also: nearly all actives have a fitted effect of over 15% in size
Summary of the method: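 Luminescent Caspase-Glo 3/7 read (30min, room temperature) quantified apoptosis induction. Cells were wild-type CHO-K1, treated with compound for 17hr at 37 C and 5% CO2.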

[14] = Caspase-3/7 induction in HepG2 cells by small molecules, qHTS cell viability counter screen (AID 1346981); also: series mostly up to about 92 µM; nearly all actives have a fitted effect of over 30% in size
Summary of the method: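 Fluorescence read-out of live-cell protease activity (CellTiter-Fluor) after 1 hr with reagent. This was measured in the same wells as the caspase-3/7 luminescence, on HepG2 cells exposed to DMSO-dissolved compounds for 16 hr at 37 C.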

[15] = biological target: Nuclear receptor subfamily 1 group I member 2 (Homo sapiens) (UniProt O75469); test: Human pregnane X receptor (PXR) small molecule agonists, qHTS assay (AID 1346982); also: nearly all actives have a fitted effect of over 35% in size; also: potency is read from the fitted curve at half-maximal effect
Summary of the method: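 HepG2 PXR-Luc reporter line, 5% charcoal-stripped FBS; 5 hr pre-incubation, compound (DMSO) 24 hr at 37 C/5% CO2; ONE-Glo 30 min RT; luminescence read-out.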

[16] = biological target: Progesterone receptor (Homo sapiens) (UniProt P06401); test: qHTS assay to identify small molecule agonists of the progesterone receptor (PR) signaling pathway (AID 1346784; calls by dose curve; also: nearly all actives have a fitted effect of over 30% in size)
Summary of the method: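 Cells (PR-UAS-bla HEK 293T, GripTite) were plated in assay medium containing 2% charcoal-stripped FBS and incubated 6 hr. Test compounds in DMSO were added for 16 hr at 37C. FRET substrate was then loaded for 2 hr at room temperature before fluorescence reading.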

[17] = qHTS assay to identify small molecule agonists of the progesterone receptor (PR) signaling pathway - cell viability counter screen (AID 1346799; calls by dose curve; also: nearly all actives have a fitted effect of over 45% in size)
Summary of the method: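 Cells (PR-UAS-bla HEK293T) are plated at 3,000/well in 2% charcoal-stripped FBS medium, rested 6 hr, dosed and incubated 16 hr at 37C. CellTiter-Glo is then added and luminescence measured after 30 min at room temperature.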

[18] = qHTS assay to identify small molecule agonists of the TGF-beta/Smad signaling pathway - cell viability counter screen (AID 1346829); also: top concentration of the series differs between compounds; nearly all actives have a fitted effect of over 45% in size
Summary of the method: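 Cytotoxicity counter screen: CellTiter-Glo luminescence (30 min, room temperature) measured in the SBE-bla HEK 293T reporter wells after 5 hr compound treatment at 37 C and the 2 hr substrate step.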

[19] = biological target: Nuclear receptor subfamily 1 group I member 2 (Rattus norvegicus) (UniProt Q9R1A7); test: Rat pregnane X receptor (rPXR) activation by small molecules, qHTS assay (AID 1346983); conditions: rPXR luciferase reporter cells, One-Glo luminescence, 24 h; max activation: stronger effect = higher value; also: nearly all actives have a fitted effect of over 20% in size
Summary of the method: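 Luminescent readout (One-Glo luciferase, 30 min room temperature) followed 24 hr compound treatment at 37 C of rPXR cells plated 2,000 per well and preincubated 5hr; qHTS format with compounds delivered in DMSO.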
% is scaled to controls: 0 for no effect and ±100 for the full control effect.

Sequence of Thyrotropin-releasing hormone receptor (Homo sapiens) (P34981 whole entry, looked up): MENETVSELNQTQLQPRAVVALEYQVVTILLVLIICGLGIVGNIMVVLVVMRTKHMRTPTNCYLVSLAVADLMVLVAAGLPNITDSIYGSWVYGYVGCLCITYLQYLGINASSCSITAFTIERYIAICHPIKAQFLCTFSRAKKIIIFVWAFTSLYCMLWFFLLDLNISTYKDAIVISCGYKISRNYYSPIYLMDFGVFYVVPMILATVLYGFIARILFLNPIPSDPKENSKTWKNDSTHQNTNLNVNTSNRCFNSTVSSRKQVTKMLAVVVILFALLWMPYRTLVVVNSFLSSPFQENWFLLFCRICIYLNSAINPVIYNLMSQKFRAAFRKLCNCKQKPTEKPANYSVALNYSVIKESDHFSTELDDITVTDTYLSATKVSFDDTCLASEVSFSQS
Sequence of Nuclear receptor subfamily 1 group I member 2 (Homo sapiens) (O75469 whole entry, looked up): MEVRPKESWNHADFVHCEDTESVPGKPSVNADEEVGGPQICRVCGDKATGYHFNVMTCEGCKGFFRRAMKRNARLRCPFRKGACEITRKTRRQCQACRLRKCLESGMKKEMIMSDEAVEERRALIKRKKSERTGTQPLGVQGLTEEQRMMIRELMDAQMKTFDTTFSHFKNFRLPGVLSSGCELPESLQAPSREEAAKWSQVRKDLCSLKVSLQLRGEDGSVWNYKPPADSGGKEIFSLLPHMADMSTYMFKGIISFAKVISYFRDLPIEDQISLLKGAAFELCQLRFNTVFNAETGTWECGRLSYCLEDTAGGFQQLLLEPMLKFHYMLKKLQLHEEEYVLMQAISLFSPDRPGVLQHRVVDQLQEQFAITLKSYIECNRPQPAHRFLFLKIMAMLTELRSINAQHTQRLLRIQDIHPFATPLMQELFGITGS
Sequence of Progesterone receptor (Homo sapiens) (P06401 whole entry, looked up): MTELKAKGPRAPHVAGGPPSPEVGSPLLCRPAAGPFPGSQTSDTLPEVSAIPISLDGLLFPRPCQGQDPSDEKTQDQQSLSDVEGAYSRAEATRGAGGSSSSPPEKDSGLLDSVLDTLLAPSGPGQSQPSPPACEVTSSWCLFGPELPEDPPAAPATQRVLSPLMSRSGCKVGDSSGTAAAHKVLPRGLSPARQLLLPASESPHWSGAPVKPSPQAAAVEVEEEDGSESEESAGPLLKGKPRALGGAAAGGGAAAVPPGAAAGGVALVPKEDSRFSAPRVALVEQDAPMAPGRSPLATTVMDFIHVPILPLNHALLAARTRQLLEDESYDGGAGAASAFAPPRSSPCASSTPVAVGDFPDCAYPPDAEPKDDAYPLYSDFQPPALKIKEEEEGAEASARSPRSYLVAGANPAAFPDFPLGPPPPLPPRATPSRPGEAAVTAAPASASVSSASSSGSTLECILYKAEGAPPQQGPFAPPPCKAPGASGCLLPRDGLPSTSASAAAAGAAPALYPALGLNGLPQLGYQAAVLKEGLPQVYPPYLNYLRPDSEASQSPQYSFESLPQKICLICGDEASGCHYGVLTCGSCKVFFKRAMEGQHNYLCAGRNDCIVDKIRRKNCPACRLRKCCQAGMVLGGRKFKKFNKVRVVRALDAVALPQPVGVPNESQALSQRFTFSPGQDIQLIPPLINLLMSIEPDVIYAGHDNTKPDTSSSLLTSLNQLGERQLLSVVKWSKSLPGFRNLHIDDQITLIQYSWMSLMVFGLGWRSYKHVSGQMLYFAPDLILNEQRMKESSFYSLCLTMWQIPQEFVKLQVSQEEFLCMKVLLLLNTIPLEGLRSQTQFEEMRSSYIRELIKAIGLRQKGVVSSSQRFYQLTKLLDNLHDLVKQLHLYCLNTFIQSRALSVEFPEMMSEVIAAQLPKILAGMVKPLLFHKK
Sequence of Thyrotropin receptor (Homo sapiens) (P16473 whole entry, looked up): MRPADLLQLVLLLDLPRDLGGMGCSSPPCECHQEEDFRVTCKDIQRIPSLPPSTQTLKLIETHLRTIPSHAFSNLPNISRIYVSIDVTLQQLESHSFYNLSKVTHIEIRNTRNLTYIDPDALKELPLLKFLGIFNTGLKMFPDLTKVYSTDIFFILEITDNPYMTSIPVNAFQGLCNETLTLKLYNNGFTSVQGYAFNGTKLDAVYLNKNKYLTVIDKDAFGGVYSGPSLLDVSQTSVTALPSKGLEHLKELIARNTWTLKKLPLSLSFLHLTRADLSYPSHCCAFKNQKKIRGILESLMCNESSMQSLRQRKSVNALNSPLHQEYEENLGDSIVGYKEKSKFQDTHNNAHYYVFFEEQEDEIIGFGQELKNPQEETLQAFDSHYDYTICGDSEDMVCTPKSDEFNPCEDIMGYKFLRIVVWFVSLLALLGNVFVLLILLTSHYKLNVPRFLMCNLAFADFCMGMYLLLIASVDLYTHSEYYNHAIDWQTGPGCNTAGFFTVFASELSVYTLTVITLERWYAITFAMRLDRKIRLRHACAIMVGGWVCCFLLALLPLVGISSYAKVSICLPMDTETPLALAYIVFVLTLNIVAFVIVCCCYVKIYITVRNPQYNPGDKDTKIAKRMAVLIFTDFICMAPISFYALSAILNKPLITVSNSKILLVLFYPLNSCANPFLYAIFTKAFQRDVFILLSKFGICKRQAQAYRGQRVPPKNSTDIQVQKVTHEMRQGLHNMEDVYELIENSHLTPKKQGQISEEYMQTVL
Sequence of Nuclear receptor subfamily 1 group I member 2 (Rattus norvegicus) (Q9R1A7 whole entry, looked up): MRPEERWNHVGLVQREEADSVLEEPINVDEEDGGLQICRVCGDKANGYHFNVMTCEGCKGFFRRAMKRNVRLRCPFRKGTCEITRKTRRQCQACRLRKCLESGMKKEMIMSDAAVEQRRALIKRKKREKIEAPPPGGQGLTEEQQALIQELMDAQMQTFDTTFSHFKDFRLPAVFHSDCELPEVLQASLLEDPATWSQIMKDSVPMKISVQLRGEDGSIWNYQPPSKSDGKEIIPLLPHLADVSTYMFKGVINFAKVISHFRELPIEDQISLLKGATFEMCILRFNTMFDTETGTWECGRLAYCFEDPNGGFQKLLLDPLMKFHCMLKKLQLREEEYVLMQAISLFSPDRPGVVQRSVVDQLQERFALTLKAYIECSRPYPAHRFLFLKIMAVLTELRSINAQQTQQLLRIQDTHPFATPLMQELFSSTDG

CCCCC(O)/C=C(C)/C=C/C=C/C(=O)N1CCCC1=O (centres undefined)
inactive: outcome [1] | outcome [2] | outcome [3] | Potency [4] | outcome [5] | outcome [6] | outcome [7] | outcome [8] | Potency [9] | outcome [10] | outcome [11] | Potency [12] | outcome [13] | outcome [14] | Potency [15]

CC(C)C(C)C
inactive: outcome [1] | outcome [2] | outcome [3] | Potency [16] | outcome [5] | Potency [17] | outcome [6] | outcome [7] | outcome [10] | outcome [11] | Potency [12] | outcome [13] | outcome [14] | Potency [15]

NC[C@H]1O[C@H](O[C@H]2[C@H](O)[C@@H](O[C@H]3O[C@H](CO)[C@@H](O)[C@H](N)[C@H]3O)[C@H](N)C[C@@H]2N)[C@H](N)[C@@H](O)[C@@H]1O
inactive: cAMP activity change [1] 2.25% [at 18.9 µM] | activity change, negative = inhibition [2] 4.59% [at 19 µM] | activity change, negative = cytotoxicity [3] 10% [at 19 µM] | activity change, negative = inhibition [4] 11.8% [at 18.9 µM] | activity change, negative = cytotoxicity [17] 1.42% [at 19 µM] | viability change, negative = cytotoxic [6] 6.71% [at 15.8 µM] | activity change, negative = cytotoxicity [18] -5.22% [at 15.8 µM] | activation [7] 3.2% [at 15.8 µM] | activity, negative = inhibition [8] -3.11% [at 10.5 µM] | activity change, negative = cytotoxicity [10] 11% [at 19 µM] | caspase activation [11] -1.91% [at 19 µM] | activity change, negative = cytotoxicity [12] 1.7% [at 19 µM] | activity change, negative = cytotoxicity [14] 0.336% [at 19 µM] | activation [15] -6.93% [at 19 µM]

CC/C=C/CCCCCCCCCCOC(C)=O
inactive: outcome [1] | outcome [2] | outcome [3] | Potency [16] | Potency [4] | Potency [17] | outcome [6] | outcome [18] | outcome [7] | outcome [10] | outcome [11] | Potency [12] | outcome [14] | Potency [15]

CC12CCCC=C1C(=O)OC2=O (centres undefined)
inactive: outcome [1] | outcome [3] | Potency [16] | Potency [4] | outcome [5] | Potency [17] | outcome [6] | outcome [18] | outcome [7] | outcome [8] | outcome [10] | outcome [11] | Potency [12] | outcome [13] | outcome [14] | Potency [15]

Cc1ccc2ccccc2n1
inactive: outcome [1] | outcome [2] | outcome [3] | Potency [16] | Potency [17] | outcome [18] | outcome [7] | outcome [8] | Potency [9] | outcome [10] | outcome [11] | Potency [12] | outcome [13] | outcome [14] | Potency [15]

CC(C)CC(=O)N[C@H](C(=O)N[C@H](C(=O)N[C@@H](CC(C)C)[C@@H](O)CC(=O)N[C@@H](C)C(=O)N[C@@H](CC(C)C)[C@@H](O)CC(=O)O)C(C)C)C(C)C (Isovaleryl-VV[Sta]A[Sta]-OH)
inactive: outcome [1] | outcome [2] | outcome [3] | outcome [5] | Potency [17] | outcome [6] | outcome [18] | outcome [7] | outcome [8] | outcome [10] | outcome [11] | Potency [12] | outcome [13] | outcome [14] | Potency [15] | max activation [19] -4.42%

COC(=O)/C=C(\C)CCC=C(C)C
active: Potency [15] 61.1 µM
inactive: outcome [1] | outcome [3] | Potency [16] | Potency [4] | outcome [5] | Potency [17] | outcome [6] | outcome [18] | outcome [7] | outcome [8] | Potency [9] | outcome [10] | outcome [11] | Potency [12] | outcome [13] | outcome [14]

COC(=O)C(c1ccccc1Cl)N1CCc2sccc2C1 (centres undefined)
inactive: outcome [1] | outcome [2] | outcome [3] | outcome [5] | Potency [17] | outcome [7] | outcome [8] | Potency [9] | outcome [10] | outcome [11] | Potency [12] | outcome [13] | outcome [14]

From PubChem BioAssay (Tox21)
